The supplement of paper PMC11732987, “Enantioselective OTUD7B fragment discovery through chemoproteomics screening and high-throughput optimisation” (Communications Chemistry, 2025)

Tests used:
Assay in all cases: log2 ratio of Biotin-Ahx-Ub-VS probe labelling (fragment/DMSO); higher = less target engagement (more negative = stronger competition), active = hit call of the paper (q ≤ 0.05, log2 ratio ≤ -1)
Conditions in all cases: compound concentration: 200 uM; treatment time: 3 h
USP34 = USP34 (UniProt Q70CQ2)
USP34, sequence (Q70CQ2 whole entry, the tested form may be a part): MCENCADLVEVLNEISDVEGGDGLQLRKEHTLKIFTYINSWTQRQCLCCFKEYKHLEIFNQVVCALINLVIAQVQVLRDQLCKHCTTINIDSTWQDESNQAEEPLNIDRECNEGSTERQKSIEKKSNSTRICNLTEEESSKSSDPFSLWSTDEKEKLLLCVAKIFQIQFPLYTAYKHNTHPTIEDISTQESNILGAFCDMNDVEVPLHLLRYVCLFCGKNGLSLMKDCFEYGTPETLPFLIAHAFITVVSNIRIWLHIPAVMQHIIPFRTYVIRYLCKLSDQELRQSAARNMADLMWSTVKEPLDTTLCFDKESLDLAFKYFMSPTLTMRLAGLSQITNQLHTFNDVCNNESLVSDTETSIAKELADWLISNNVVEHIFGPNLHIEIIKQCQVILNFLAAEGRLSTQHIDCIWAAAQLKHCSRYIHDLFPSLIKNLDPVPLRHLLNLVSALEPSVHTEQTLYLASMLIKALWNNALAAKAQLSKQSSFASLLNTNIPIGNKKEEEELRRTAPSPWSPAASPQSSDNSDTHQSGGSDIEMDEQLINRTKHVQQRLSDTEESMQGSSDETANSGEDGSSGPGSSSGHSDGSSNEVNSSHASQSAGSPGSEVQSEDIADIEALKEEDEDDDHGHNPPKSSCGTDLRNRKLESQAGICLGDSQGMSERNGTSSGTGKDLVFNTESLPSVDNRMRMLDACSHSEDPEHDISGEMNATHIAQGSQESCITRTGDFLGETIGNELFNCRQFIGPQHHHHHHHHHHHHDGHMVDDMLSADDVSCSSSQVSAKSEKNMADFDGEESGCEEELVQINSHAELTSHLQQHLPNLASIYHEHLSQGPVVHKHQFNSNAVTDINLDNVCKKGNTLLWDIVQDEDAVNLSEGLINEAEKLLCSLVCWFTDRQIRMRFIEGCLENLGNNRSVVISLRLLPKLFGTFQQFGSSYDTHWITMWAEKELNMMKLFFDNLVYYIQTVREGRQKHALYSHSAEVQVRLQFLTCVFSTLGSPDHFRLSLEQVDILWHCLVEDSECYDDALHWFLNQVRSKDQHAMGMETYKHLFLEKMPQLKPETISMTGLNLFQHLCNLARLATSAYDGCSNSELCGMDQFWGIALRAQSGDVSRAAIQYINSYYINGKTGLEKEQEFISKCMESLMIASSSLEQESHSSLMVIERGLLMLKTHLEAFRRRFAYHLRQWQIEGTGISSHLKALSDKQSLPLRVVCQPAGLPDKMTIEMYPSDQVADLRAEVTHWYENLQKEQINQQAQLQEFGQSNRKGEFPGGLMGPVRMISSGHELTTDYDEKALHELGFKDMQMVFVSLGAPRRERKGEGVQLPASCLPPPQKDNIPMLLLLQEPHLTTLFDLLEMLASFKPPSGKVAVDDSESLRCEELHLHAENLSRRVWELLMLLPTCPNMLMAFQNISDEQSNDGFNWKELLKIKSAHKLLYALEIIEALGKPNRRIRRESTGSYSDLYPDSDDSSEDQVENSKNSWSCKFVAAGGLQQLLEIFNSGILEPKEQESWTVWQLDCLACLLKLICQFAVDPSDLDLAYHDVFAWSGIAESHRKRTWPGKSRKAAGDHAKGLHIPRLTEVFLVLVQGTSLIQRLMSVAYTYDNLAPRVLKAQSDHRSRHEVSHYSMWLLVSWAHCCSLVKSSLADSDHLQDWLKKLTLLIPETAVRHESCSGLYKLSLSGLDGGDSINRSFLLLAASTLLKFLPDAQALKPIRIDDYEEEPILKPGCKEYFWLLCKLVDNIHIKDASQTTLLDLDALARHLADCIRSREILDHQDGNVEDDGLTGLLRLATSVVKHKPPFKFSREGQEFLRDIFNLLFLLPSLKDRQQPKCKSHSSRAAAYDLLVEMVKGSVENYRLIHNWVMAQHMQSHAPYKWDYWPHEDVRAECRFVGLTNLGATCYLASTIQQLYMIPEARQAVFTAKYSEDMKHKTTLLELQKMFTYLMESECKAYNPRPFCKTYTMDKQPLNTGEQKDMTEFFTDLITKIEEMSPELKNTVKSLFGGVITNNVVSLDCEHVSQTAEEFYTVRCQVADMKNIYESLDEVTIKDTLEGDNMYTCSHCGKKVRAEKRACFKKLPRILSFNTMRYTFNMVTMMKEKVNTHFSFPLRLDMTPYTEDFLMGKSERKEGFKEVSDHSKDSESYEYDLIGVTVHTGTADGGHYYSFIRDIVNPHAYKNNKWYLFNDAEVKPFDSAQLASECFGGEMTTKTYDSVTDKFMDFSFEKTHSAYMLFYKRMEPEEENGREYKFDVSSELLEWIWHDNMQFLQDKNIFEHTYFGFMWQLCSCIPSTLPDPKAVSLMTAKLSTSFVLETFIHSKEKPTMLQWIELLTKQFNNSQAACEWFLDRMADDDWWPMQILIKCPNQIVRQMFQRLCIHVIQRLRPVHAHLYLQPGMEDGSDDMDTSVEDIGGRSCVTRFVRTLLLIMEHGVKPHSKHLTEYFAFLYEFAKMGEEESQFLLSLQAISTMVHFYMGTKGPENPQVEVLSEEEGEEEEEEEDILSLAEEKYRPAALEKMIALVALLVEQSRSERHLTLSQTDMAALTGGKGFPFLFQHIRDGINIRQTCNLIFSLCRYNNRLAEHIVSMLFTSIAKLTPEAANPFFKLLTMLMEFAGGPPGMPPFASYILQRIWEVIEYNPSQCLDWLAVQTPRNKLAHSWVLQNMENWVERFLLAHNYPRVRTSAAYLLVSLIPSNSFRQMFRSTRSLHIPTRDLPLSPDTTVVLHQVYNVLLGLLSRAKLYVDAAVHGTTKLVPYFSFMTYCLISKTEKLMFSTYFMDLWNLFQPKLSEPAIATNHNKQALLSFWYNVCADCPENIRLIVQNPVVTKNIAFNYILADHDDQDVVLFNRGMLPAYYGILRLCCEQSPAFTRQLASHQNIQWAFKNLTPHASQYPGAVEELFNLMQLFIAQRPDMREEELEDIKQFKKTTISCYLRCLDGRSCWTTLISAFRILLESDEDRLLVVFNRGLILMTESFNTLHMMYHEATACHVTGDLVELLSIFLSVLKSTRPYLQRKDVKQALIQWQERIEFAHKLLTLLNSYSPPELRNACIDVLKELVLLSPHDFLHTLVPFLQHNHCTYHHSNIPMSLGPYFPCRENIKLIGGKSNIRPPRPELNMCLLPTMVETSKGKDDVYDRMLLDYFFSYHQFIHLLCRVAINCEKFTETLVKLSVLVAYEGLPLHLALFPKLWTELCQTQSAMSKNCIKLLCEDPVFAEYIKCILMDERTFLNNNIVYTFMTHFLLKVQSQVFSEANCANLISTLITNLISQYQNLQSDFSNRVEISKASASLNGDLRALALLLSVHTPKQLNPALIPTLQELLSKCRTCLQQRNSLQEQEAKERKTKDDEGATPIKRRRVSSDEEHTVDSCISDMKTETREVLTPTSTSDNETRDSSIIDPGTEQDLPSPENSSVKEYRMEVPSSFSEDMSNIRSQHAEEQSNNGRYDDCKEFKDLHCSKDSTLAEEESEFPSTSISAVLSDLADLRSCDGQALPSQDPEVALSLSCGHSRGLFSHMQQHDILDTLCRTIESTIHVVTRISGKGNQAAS
In short: (§1)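 Labelled DUBs from HEK293T lysate were NeutrAvidin-enriched, digested with LysC and trypsin, and run by diaPASEF LC-MS/MS. Before that, each 495 µg sample in Tris/CHAPS/IGEPAL buffer with protease inhibitors was treated in triplicate with fragment at 200 µM or vehicle for 3 h, then with Biotin-Ahx-Ub-VS at 0.5 µM final for 1 h. Values are average log2 ratios of fragment over vehicle by unpaired t-test, based on global-median-normalised Spectronaut label-free quantities from proteins with ≥2 unique peptides.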

USP36 = target: T1, USP36 (UniProt Q9P275)
T1 sequence (whole entry): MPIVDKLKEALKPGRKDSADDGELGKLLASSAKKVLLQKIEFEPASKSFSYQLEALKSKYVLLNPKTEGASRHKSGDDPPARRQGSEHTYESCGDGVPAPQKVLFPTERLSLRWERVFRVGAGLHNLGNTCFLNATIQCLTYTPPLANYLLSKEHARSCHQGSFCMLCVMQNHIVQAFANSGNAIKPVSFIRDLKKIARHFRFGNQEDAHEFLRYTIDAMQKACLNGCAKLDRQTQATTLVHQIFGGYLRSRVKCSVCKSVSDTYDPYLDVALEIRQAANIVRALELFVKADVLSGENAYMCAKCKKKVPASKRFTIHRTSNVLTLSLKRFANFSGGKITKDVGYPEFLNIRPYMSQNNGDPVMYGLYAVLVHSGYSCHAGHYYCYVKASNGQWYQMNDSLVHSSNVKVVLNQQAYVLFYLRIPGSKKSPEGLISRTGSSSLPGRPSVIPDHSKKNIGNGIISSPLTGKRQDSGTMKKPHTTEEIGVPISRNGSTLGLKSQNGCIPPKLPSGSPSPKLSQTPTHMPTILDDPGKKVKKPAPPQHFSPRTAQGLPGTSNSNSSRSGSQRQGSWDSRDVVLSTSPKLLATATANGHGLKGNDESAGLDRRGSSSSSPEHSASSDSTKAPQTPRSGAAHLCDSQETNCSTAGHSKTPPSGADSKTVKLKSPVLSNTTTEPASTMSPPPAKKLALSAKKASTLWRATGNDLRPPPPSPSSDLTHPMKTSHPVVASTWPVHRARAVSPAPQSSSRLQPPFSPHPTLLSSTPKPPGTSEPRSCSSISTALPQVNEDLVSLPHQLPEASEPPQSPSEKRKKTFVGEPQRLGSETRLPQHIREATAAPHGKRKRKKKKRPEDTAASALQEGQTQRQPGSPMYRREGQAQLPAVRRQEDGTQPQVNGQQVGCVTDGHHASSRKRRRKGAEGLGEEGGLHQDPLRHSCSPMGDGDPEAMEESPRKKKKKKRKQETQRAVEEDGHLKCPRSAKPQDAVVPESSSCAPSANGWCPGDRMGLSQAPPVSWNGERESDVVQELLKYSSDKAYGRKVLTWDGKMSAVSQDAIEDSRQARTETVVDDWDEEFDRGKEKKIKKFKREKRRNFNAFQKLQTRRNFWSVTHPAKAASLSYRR
In short: as §1

USP38 = target: T2, USP38 (UniProt Q8NB14)
T2 sequence (whole entry): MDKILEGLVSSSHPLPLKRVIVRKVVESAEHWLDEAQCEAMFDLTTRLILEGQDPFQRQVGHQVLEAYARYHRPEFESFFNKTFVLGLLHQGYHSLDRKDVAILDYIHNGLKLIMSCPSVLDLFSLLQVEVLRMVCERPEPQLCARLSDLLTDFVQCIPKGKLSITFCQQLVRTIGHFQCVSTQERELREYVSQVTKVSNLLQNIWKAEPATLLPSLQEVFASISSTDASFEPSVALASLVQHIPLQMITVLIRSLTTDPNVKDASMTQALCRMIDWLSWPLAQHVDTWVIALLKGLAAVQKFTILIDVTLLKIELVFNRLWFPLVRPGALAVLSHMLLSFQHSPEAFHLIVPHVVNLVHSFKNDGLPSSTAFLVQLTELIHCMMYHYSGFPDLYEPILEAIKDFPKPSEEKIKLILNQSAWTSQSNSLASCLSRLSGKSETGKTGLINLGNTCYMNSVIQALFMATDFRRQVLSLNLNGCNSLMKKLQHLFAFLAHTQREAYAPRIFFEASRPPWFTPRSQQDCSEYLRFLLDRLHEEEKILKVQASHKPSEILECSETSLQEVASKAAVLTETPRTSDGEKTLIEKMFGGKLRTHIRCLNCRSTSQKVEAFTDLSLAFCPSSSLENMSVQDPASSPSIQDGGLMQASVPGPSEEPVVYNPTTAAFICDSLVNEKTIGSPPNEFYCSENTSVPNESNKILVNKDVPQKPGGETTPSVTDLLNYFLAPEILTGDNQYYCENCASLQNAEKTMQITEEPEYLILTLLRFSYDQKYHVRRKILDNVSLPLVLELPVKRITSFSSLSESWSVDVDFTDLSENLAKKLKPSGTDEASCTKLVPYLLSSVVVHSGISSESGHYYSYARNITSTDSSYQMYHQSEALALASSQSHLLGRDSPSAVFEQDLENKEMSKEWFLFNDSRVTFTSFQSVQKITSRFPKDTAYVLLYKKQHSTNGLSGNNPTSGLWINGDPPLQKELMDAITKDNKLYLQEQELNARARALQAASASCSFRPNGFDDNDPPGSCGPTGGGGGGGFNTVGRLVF
In short: as §1

USP39 = target: T3, USP39 (UniProt Q53GS9)
T3 sequence (whole entry): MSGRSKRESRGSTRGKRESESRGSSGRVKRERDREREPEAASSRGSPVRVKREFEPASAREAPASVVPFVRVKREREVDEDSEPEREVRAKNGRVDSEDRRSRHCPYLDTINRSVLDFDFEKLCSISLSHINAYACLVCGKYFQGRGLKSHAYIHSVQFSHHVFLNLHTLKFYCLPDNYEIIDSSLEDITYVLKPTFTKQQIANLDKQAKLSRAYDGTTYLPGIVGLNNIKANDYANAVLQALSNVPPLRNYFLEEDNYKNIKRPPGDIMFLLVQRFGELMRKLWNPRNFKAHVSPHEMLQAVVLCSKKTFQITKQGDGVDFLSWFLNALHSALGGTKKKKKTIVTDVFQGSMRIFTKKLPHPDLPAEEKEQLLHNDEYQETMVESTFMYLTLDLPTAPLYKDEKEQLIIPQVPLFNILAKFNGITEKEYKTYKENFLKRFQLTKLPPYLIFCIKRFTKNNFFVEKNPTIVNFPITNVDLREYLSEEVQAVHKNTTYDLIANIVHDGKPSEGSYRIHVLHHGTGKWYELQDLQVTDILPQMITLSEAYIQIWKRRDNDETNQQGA
In short: as §1

USP4 = target: T4, USP4 (UniProt Q13107)
T4 sequence (whole entry): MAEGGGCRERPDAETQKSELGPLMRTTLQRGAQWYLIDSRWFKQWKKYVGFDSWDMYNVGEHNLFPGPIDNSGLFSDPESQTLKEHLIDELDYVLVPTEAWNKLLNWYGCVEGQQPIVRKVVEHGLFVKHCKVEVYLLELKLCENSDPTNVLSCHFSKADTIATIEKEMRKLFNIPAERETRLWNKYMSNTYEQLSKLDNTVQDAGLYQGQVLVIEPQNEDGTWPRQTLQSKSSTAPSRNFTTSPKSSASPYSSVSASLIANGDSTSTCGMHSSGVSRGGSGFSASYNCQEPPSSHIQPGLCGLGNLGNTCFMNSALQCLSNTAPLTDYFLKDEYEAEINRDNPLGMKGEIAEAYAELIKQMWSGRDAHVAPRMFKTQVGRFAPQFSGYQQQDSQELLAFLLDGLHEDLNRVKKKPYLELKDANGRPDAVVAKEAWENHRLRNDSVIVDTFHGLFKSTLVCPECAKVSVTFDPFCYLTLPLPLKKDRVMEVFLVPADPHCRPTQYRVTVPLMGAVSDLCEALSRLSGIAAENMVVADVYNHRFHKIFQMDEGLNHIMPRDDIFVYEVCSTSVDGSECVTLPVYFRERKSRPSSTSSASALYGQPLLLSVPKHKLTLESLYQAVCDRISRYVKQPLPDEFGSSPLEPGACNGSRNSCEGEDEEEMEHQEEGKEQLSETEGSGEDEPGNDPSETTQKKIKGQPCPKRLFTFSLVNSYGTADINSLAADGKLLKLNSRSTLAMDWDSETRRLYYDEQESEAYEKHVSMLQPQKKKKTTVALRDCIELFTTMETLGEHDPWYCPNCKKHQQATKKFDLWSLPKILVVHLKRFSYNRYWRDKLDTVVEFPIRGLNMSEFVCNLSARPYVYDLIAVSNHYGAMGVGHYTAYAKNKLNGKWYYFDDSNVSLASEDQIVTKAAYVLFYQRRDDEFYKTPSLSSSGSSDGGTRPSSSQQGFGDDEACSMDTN
In short: as §1

Measured: log2 ratio of Biotin-Ahx-Ub-VS probe labelling

O=C(CCl)N(Cc1ccsc1)C1CC1
inactive: USP34 -0.211 | USP36 0.266 | USP38 0.00214 | USP39 -0.0741 | USP4 -0.116
